These results are taken from PubChem BioAssay (Tox21).

Experiment [1] in a line: qHTS RealTime-Glo MT Cell Viability Assay in HepG2 cells - 16 hour (AID 1224885). Note: nearly all actives have a fitted effect of over 50% in size. Note: potency is the fitted concentration of half-maximal effect. In short, it runs like this:
(§1)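 Cell number in HepG2 cultures estimated from NanoLuc luminescence generated by metabolic reduction of a prosubstrate by living cells. The homogeneous, nonlytic format allowed repeated reads at 0, 8, 16, 24, 32 and 40 h of compound exposure.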
Background: qHTS replaces the single test concentration by a dilution series.

A short description of experiment [2]: qHTS RealTime-Glo MT Cell Viability Assay in HEK293 cells - 24 hour (AID 1224886). For activity change, negative = cytotoxicity: top concentration of the series differs between compounds. Note: nearly all actives have a fitted effect of over 50% in size. Note: potency is the fitted concentration of half-maximal effect. In short, it runs like this: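 Homogeneous bioluminescent viability format in HEK293 cells (600 cells/well). Following 5 h at 37 C/5% CO2, 23 nL compound was pintooled; the signal was measured repeatedly during 40 h incubation.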
Experiment [3] can be described thus: qHTS RealTime-Glo MT Cell Viability Assay in HEK293 cells - 8 hour (AID 1224887). For activity change, negative = cytotoxicity: top concentration of the series differs between compounds. Note: nearly all actives have a fitted effect of over 50% in size. Note: potency is the fitted concentration of half-maximal effect. In a few lines: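 Measured as luminescence from the same continuously cultured HEK293 wells at successive time points (0, 8, 16, 24, 32, 40 h) after compound addition. Reagent present from seeding; dosing at 5 h; incubation 37 C.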
A short description of experiment [4]: A CellTox Green Cytotoxicity Assay to monitor cytotoxicity in HEK293 cells - 16 hour (AID 1224888). Note: nearly all actives have a fitted effect of over 35% in size. Note: potency is the fitted concentration of half-maximal effect. In short, it runs like this:
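Homogeneous no-lysis format: HEK293 cell suspension mixed with CellTox Green reagent, seeded, incubated 5 h at 37 C/5% CO2, then dosed by pintool with compound in DMSO.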

Experiment [5] can be described thus: qHTS RealTime-Glo MT Cell Viability Assay in HepG2 cells - 0 hour (AID 1224889). Note: nearly all actives have a fitted effect of over 50% in size. In a few lines: as §1
Experiment [6] is described as follows: A CellTox Green Cytotoxicity Assay to monitor cytotoxicity in HepG2 cells - 8 hour (AID 1224890). Note: nearly all actives have a fitted effect of over 45% in size. Note: potency is the fitted concentration of half-maximal effect. In a few lines:
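Fluorescent DNA-binding dye, 600 HepG2 cells/well, 5 h preincubation then compound in DMSO; same plates read at 0–40 h, 37 C.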

A short description of experiment [7]: qHTS assay to identify small molecule antagonists of the estrogen receptor alpha (ER-alpha) signaling pathway using the BG1 cell line in the presence of 0.1 nM 17-beta-estradiol - cell viability counter screen (AID 1259241). Note: nearly all actives have a fitted effect of over 40% in size. Note: potency is the fitted concentration of half-maximal effect. In a few lines: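 VM7Luc4E2, 4,000 cells/well, phenol red-free medium + 10% charcoal-stripped FBS; 24 hr plating; cpd + 0.1 nM E2 final, 22 hr 37C/5% CO2; CellTiter-Fluor 30 min, fluorescence.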

The nature of experiment [8]: qHTS assay to identify small molecule antagonists of the androgen receptor (AR) signaling pathway using the MDA cell line in the presence of 0.5 nM R1881 - cell viability counter screen (AID 1259242). Note: nearly all actives have a fitted effect of over 45% in size. In short, it runs like this: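 Human breast carcinoma MDA-kb2 cells, cultured without CO2, receive compounds alongside 0.5 nM (final) R1881 agonist. After 16 hr at 37C, viability is taken as live-cell protease signal.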

Experiment [9] addresses Estrogen receptor (Homo sapiens) (UniProt P03372). The experiment is described as follows: qHTS assay to identify small molecule antagonists of the estrogen receptor alpha (ER-alpha) signaling pathway using the BG1 cell line in the presence of 0.1 nM 17-beta-estradiol (AID 1259244). Note: nearly all actives have a fitted effect of over 50% in size. Note: potency is the fitted concentration of half-maximal effect. In short, it runs like this: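 Seeding of stripped-serum-adapted VM7Luc4E2 cells, 24 h attachment, compound transfer, then 0.1 nM final 17beta-estradiol; after 22 h incubation, ONE-Glo reagent and luminescence reading.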

Experiment [10] is described as follows: qHTS assay to identify small molecule HDAC inhibitors (AID 1259364). For activity change, negative = inhibition: top concentration of the series differs between compounds. Note: potency is the fitted concentration of half-maximal effect.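 Note: wild-type HCT-116 cells with endogenous class I/II HDAC activity; nearly all actives have a fitted effect of over 45% in size.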 In a few lines: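 After a 2 hr compound incubation (37C, 5% CO2), HCT-116 cells seeded at 1,500/well the day before received HDAC-Glo reagent; signal read as luminescence after 30 min at room temperature.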
Experiment [11] in a line: qHTS assay to identify small molecule HDAC inhibitors - cell viability counter screen (AID 1259365). In short, it runs like this:
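Luminescence from CellTiter-Glo, developed 30min at room temperature, reports viability of wild-type HCT-116 cells treated 2hr with compounds at 37 C and 5% CO2 after overnight plating.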

Experiment [12] in a line: qHTS assay to identify small molecule agonists of the sonic hedgehog signaling (Shh) pathway - cell viability counter screen (AID 1259366). Note: nearly all actives have a fitted effect of over 50% in size. Note: potency is the fitted concentration of half-maximal effect. In short, it runs like this: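 Cytotoxicity counter screen run in the same wells as the Shh reporter assay. NIH/3T3 cells carrying a Gli1 response element–driven luciferase were treated with DMSO-dissolved compounds for 24hr, and live-cell protease activity was measured with CellTiter-Fluor.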

Experiment [13] is described as follows: qHTS assay to identify small molecule antagonists of the sonic hedgehog signaling (Shh) pathway - cell viability counter screen (AID 1259367). Note: nearly all actives have a fitted effect of over 55% in size. Note: potency is the fitted concentration of half-maximal effect. In a few lines:
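CellTiter-Fluor signal in conditioned medium-stimulated 3T3 Gli1-Luc cells, 23 hr compound exposure, 37C.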

Experiment [14] is described as follows: qHTS assay to identify small molecule agonists of the sonic hedgehog signaling (Shh) pathway (AID 1259368; calls by dose curve;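 note: NIH/3T3-derived 3T3Gli1-Luc cells carrying a stable Gli1-driven firefly luciferase reporter; series mostly up to about 92 µM; nearly all actives have a fitted effect of over 15% in size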). In a few lines:
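Stable NIH/3T3 Gli1-Luc reporter clone; 24 hr cpd exposure after a 4 hr settling period; luminescence endpoint.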

A short description of experiment [15]: qHTS assay to identify small molecule antagonists of the sonic hedgehog signaling (Shh) pathway (AID 1259369; calls by dose curve; note: nearly all actives have a fitted effect of over 45% in size; note: potency is the fitted concentration of half-maximal effect). In short, it runs like this:
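Gli1 transcriptional reporter (firefly Luc) in NIH/3T3 background, conditioned-medium activated. 24hr exposure, luminescence endpoint.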

Experiment [16] has as its target Androgen receptor (Homo sapiens) (UniProt P10275). The experiment in a line: qHTS assay to identify small molecule antagonists of the androgen receptor (AR) signaling pathway using the MDA cell line in the presence of 0.5 nM R1881 (AID 1259243). Note: nearly all actives have a fitted effect of over 50% in size. In short, it runs like this: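 Cells: MDA-kb2 (MMTV-luc). Stimulus: 0.5 nM R1881. Time: 16 hr, 37C, no CO2. Detection: ONE-Glo luminescence after 30 min at RT.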

A short description of experiment [17]: qHTS assay to identify small molecule phospholipidosis (PLD) inducers (AID 1259344; active = well fitted curve in the direction sought with a large enough effect; an effect the other way counts as inactive or inconclusive). In a few lines:
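Accumulated phospholipid, stained red by LipidTOX during 24 h compound treatment of HepG2 cells at 37 C, is quantified from images as pit number and intensity, normalised per cell using Hoechst-stained nuclei.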

Experiment [18] addresses Estrogen receptor beta (Homo sapiens) (UniProt Q92731). The experiment is described as follows: qHTS assay to identify small molecule agonists of the estrogen receptor beta (ER-beta) signaling pathway (AID 1259377; active = well fitted activation curve with a large enough effect in the signal ratio in the repeat runs, not every such curve was filed as active; the % refers to the signal ratio). In a few lines:
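HEK293T ER-beta-UAS-bla; 2% charcoal-stripped FBS; cells pre-incubated 6 hr, compound 16 hr, 37C/5% CO2; LiveBLAzer B/G FRET substrate 2 h RT; fluorescence intensity read.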

For experiment [19] the target is unchanged. The experiment is described as follows: qHTS assay to identify small molecule antagonists of the estrogen receptor beta (ER-beta) signaling pathway (AID 1259378; active = well fitted inhibition curve with a large enough effect in the signal ratio in the repeat runs, not every such curve was filed as active; the % refers to the signal ratio; note: potency is the fitted concentration of half-maximal effect). In short, it runs like this: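 Antagonist mode: compounds added to beta-lactamase reporter HEK293T ER-beta-UAS cells stimulated with E2 (1nM final), 16 hr at 37C. LiveBLAzer B/G FRET substrate, 2 hours room temperature, fluorescence read-out.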

A number with no mark means an inactive call. Records with an inconclusive call do not appear. Active and inactive are the calls of the source. Unless noted, calls come from the whole dose curve; as a rule, active = well fitted curve in the direction sought with a large enough effect in the repeat runs; inconclusive = weak or mixed curves; inactive = no such curve, though single readings can be large; an effect the other way counts as inactive or inconclusive.
% is set by controls: 0 for no effect and ±100 for the full control effect.

Estrogen receptor beta (Homo sapiens), sequence (Q92731 whole entry, looked up): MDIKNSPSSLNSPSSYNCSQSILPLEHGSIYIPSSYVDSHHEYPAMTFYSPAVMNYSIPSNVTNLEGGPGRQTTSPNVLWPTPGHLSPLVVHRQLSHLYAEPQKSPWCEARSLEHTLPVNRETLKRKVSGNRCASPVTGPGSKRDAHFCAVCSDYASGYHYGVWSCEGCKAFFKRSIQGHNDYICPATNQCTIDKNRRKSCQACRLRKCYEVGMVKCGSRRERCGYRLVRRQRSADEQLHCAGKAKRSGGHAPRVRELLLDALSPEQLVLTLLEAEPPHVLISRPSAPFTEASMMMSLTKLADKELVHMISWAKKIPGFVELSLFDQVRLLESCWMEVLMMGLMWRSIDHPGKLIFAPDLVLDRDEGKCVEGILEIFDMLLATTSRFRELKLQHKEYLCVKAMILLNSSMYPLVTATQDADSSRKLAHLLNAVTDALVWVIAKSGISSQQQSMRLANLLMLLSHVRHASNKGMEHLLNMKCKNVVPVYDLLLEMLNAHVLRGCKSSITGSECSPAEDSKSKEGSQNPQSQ
Estrogen receptor (Homo sapiens), sequence (P03372 whole entry, looked up): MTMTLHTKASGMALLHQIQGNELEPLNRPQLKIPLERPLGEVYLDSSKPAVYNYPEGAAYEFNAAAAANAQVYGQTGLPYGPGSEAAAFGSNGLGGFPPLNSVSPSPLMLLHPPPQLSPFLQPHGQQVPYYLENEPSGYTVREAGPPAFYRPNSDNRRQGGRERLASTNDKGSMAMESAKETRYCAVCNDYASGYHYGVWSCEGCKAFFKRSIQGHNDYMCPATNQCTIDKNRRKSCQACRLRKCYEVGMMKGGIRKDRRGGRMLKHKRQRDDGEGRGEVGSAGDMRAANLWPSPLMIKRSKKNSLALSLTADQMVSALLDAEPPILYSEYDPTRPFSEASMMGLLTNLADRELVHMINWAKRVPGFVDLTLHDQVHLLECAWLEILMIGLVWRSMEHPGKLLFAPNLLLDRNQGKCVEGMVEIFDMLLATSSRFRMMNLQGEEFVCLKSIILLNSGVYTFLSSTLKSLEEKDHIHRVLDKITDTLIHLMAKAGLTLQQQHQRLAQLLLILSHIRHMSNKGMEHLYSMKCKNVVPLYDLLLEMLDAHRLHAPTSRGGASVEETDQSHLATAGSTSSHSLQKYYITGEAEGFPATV
Androgen receptor (Homo sapiens), sequence (P10275 whole entry, looked up): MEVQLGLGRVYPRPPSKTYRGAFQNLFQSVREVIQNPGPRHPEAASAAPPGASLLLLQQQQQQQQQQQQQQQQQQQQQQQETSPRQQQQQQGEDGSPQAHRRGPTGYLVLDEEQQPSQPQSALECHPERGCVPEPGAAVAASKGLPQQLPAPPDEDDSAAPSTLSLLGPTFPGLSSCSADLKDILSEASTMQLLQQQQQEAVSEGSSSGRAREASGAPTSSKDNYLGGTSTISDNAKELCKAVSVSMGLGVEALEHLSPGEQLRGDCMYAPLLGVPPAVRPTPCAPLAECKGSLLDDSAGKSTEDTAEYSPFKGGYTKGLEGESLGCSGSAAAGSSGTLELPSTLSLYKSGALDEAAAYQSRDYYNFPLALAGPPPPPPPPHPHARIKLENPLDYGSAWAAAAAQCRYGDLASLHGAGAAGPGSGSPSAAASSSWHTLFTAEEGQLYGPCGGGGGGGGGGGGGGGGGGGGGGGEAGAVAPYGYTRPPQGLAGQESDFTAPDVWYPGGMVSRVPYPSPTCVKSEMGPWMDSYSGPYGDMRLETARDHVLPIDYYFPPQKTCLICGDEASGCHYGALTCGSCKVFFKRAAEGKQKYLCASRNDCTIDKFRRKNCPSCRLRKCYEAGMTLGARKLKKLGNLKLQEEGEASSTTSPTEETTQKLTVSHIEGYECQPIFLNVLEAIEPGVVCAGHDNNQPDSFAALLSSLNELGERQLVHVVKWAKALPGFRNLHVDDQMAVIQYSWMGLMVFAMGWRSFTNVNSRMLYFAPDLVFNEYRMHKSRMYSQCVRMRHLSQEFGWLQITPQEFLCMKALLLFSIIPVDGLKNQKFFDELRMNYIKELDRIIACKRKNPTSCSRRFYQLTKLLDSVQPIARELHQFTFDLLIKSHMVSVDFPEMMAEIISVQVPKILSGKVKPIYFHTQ

For the compound `CCCCCCCCCCCC(=O)Cl`, the Potency result in [1], in [2], in experiment [3], in experiment [4], in [5] and in experiment [6] was “inactive” in each case. In addition, the Potency entry in [7], in experiment [8], in [9], in experiment [10], in experiment [11] and in [12] was “inactive” throughout. Moreover, the Potency entry in experiment [13], in experiment [14] and in [15] was “inactive” each time.
As for `c1ccc2c(c1)-c1ccc3ccc4cccc5cc-2c1c3c45`, the Potency result in experiment [1], in [2], in experiment [3], in [4], in experiment [5] and in experiment [6] was “inactive” in each case. In addition, the Potency result in [7], in experiment [10], in experiment [11] and in experiment [14] was “inactive” in each case.
As for `O=C(O)C[C@H](O)C[C@H](O)/C=C/c1c(C2CC2)nc2ccccc2c1-c1ccc(F)cc1`, in experiment [1], the activity change, negative = cytotoxic is 0.557% [at 15.8 µM]. Besides, the activity change, negative = cytotoxicity in [2] is -0.416% [at 15.8 µM]; in experiment [3], 5.42% [at 15.8 µM]; in [5], -0.353% [at 15.8 µM]; in experiment [7], 6.55% [at 19 µM]; in experiment [11], 0.738% [at 19 µM]. The activity change in [4] is 2.31% [at 15.8 µM, active compounds read high]; in experiment [14], -2.24% [at 18.9 µM, active compounds read high]. The cytotoxicity increase in experiment [6] is -9.83% [at 15.8 µM]. The viability change, negative = cytotoxic in experiment [8] was -6.18% [at 19 µM]; in experiment [12], -7.99% [at 19 µM]; in experiment [13], -0.451% [at 19 µM]. Further, the activity, negative = inhibition in experiment [16] was 31.2% [at 19 µM]. In addition, the activity change, negative = inhibition was 17.2% [at 19 µM] in experiment [9], -0.0181% [at 19 µM] in experiment [10] and -28% [at 19 µM] in [15]. In addition, the Potency result in experiment [17] was “inactive”.
Regarding `[Cl][Dy]([Cl])[Cl]`, the Potency result in [1], in experiment [2], in [3], in [4], in experiment [5] and in experiment [6] was “inactive” throughout. Also, the Potency result in [7], in [8], in [10], in experiment [11], in experiment [13] and in experiment [14] was “inactive” throughout.
For the compound `CCN(CCC#N)c1ccc(N=Nc2ccc([N+](=O)[O-])cc2)cc1`, the Potency entry in [1], in [2], in [3], in experiment [4], in experiment [5] and in experiment [6] was “inactive” each time. Moreover, the Potency result in [7], in experiment [8], in experiment [16], in experiment [12], in experiment [13] and in experiment [14] was “inactive” throughout. Also, the Potency result in [15] and in experiment [19] was “inactive” throughout. The Potency in experiment [10] is 15.4 µM (active). In [18], the compound was called inactive.
On to `CCC(O)CO` (stereo not given), for which the Potency result in [1], in [2], in [3], in experiment [4], in [5] and in experiment [6] was “inactive” each time. For the same compound, the Potency entry in experiment [8], in experiment [16], in experiment [9], in experiment [10], in [11] and in experiment [12] was “inactive” throughout. The Potency entry in experiment [13], in experiment [14] and in [19] was “inactive” in each case. Also, in experiment [18], the call was inactive.
`NCc1cccc(C2CCN(C(=O)c3ccc(C#Cc4ccccc4F)o3)CC2)c1`: the Potency in [1] is 49 µM (active); in experiment [2], 54.9 µM (active); in experiment [3], 43.6 µM (active); in experiment [4] it was 49 µM (active); in experiment [6], 49 µM (active); in [7], 68.6 µM (active). The Potency in experiment [9] is 68.6 µM (active); in experiment [12], 30.6 µM (active); in experiment [13], 24.3 µM (active); in [15] it was 6.11 µM (active); in experiment [19], 54.5 µM (active). For the same compound, the Potency entry in [10] and in experiment [14] was “inactive” in each case. Further, in [18], the compound was called inactive.
